Data reported in paper PMC5540273 (PLoS ONE, 2017).

What was measured:
Settings in all cases: concentration: 1 μM, replicates: in singlicate; n = 1
BRSK1 = test system: BRSK1
BRSK2 = test system: BRSK2
BTK = test system: BTK
BUB1 = test system: BUB1
CAMK1B = test system: CAMK1B
CAMK1D = test system: CAMK1D
CAMK1G = test system: CAMK1G
CAMK1 = test system: CAMK1
CAMK2A = test system: CAMK2A
CAMK2B = test system: CAMK2B
CAMK2D = test system: CAMK2D
CAMK2G = test system: CAMK2G
CAMK4 = test system: CAMK4
CAMKK1 = test system: CAMKK1
CAMKK2 = test system: CAMKK2
CASK = test system: CASK
CDC2L1 = test system: T1, CDC2L1
T1 construct: gene CDK11B

CDC2L2 = test system: CDC2L2
CDC2L5 = test system: T2, CDC2L5
T2 construct: gene CDK13

CDK11 = test system: T3, CDK11
T3 construct: gene CDK19
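Note: KINOMEscan kinase panel screen.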

| Structure (SMILES) | %Inh (BRSK1) [%] | %Inh (BRSK2) [%] | %Inh (BTK) [%] | %Inh (BUB1) [%] | %Inh (CAMK1B) [%] | %Inh (CAMK1D) [%] | %Inh (CAMK1G) [%] | %Inh (CAMK1) [%] | %Inh (CAMK2A) [%] | %Inh (CAMK2B) [%] | %Inh (CAMK2D) [%] | %Inh (CAMK2G) [%] | %Inh (CAMK4) [%] | %Inh (CAMKK1) [%] | %Inh (CAMKK2) [%] | %Inh (CASK) [%] | %Inh (CDC2L1) [%] | %Inh (CDC2L2) [%] | %Inh (CDC2L5) [%] | %Inh (CDK11) [%] |
| --- | --- | --- | --- | --- | --- | --- | --- | --- | --- | --- | --- | --- | --- | --- | --- | --- | --- | --- | --- | --- |
| Cl.Fc1ccccc1COc1ccc(Nc2ncnc3ccc(-c4nnc(C(F)(F)F)o4)cc23)cc1Cl [GW424170] | 0 | 0 | 0 | 0 | 0 | 8 | 0 | 13 | 0 | 0 | 0 | 14 | 0 | 1 | 10 | 0 | 0 | 15 | 0 | 2 |
| Cn1ccc2ncnc(Oc3ccc(NC(=O)Nc4cccnc4)c(Cl)c3)c21 | 6 | 0 | 0 | 5 | 0 | 0 | 27 | 21 | 0 | 18 | 19 | 19 | 0 | 20 | 11 | 0 | 9 | 0 | 10 | 0 |
| CC(C)(C)c1ccc(-n2cnc3c(N)ncnc32)cc1 [SKF-97263] | 18 | 0 | 0 | 18 | 12 | 9 | 0 | 10 | 0 | 0 | 2 | 0 | 0 | 0 | 0 | 12 | 0 | 0 | 0 | 10 |
| Fc1cccc(COc2ccc(Nc3ncnc4cc[nH]c34)cc2Cl)c1 | 2 | 0 | 0 | 1 | 7 | 0 | 10 | 29 | 27 | 28 | 9 | 11 | 0 | 11 | 0 | 0 | 17 | 11 | 0 | 26 |
| Fc1ccc(-c2ncn(CCCNCc3ccccc3)c2-c2ccncc2)cc1 | 0 | 0 | 0 | 12 | 0 | 4 | 0 | 2 | 21 | 6 | 0 | 0 | 4 | 0 | 0 | 27 | 0 | 0 | 18 | 0 |
